# Screens (PubChem BioAssay)
# GLP-1R inv ag = GLP-1 receptor (human) inverse agonism; P43220; HEK293 GLP-1R CRE-luciferase, luminescence, 24 h; GLP-1R form is constitutively active; Potency, µM (doses to about 38.3 µM), without a hit: top-dose activity change, negative = inhibition, usual class: inhibitors; 1.6% of 410,000 active; also: potency is read from the fitted curve at half-maximal effect; % is scaled to controls: 0 for no effect and ±100 for the full control effect; nearly all actives have a fitted effect of over 55% in size
# Target sequence (P43220 whole entry, looked up): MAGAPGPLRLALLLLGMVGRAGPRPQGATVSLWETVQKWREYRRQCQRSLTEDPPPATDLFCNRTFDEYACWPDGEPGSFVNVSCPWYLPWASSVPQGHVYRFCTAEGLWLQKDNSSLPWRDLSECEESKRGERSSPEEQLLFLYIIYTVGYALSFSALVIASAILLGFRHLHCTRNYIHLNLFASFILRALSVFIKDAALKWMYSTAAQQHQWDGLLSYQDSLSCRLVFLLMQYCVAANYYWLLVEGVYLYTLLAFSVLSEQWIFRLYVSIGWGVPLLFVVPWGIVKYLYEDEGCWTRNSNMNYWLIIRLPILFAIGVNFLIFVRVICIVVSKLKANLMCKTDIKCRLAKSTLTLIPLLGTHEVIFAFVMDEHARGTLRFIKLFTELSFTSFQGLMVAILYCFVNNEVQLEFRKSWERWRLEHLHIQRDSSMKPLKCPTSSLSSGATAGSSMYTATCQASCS
#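 Stable HEK293 clone (constitutively active GLP-1R + cAMP-response luciferase); 200 cells/uL plated, 12 h pre-culture, compound 24 hr, 37 deg C/5% CO2; detection reagent 12 min RT; luminescence.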
# uPA surface inh = blocks generation of uPA at the cell surface; cell surface uPA generation assay, qHTS; AID 540303; 0.31% of 330,000 active; Potency, µM (highest dose often 38.3 µM), without a hit: top-dose activity change, negative = inhibition, usual class: inhibitors; active = well fitted inhibition curve with a large enough effect; inconclusive = small, poorly fitted or top-dose-only effect; inactive = no such curve, though single readings can be large or run the other way; tested in mouse RAW 264.7 cells; also: potency is read from the fitted curve at half-maximal effect; % is scaled to controls: 0 for no effect and ±100 for the full control effect; nearly all actives have a fitted effect of over 55% in size
# MmCpn inh = blocks the Methanococcus maripaludis chaperonin Mm-Cpn; purified Mm-Cpn ATPase, ADP Transcreener TR-FRET; 0.031% of 330,000 active; Potency, µM (doses to about 76.9 µM), without a hit: at the top dose activity, negative = inhibition, usual class: inhibitors; also: potency is read from the fitted curve at half-maximal effect; % is scaled to controls: 0 for no effect and ±100 for the full control effect; nearly all actives have a fitted effect of over 80% in size
#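 ATP (10 uM final) was added to archaeal chaperonin (25 nM final) after 10 min exposure to test compound at 37°C; after 30 min further incubation, ADP was detected by competitive TR-FRET.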
# GLP1R cytotox = cytotoxic in the GLP-1 receptor inverse agonist counter-screen. HEK293 cAMP-luciferase reporter cells, luminescence, 24 h. Potency, µM (top dose mostly 38.3 µM), for inactives: at the highest dose activity change, negative = inhibition, usual class: inhibitors. 0.13% of 410,000 active. AID 624418;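 also: loss of luciferase light is scored as toxicity; potency is read from the fitted curve at half-maximal effect; % is scaled to controls: 0 for no effect and ±100 for the full control effect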
#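 Luminescence readout: signal drop marks cytotoxicity. Plated cells grew 12 h at 37 °C, 5% CO2, received 23 nL compound for 24 h, then got luciferase reagent, read after 12 min at RT.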
# CCT chaperon mod = cytosolic chaperonin activity modulation; 0.3% of 360,000 active; AID 651819; purified chaperonin ATPase assay, HTRF ADP detection, 30 min; activity change, % (concentration not given with the values), hits read low; in the data active = activity change below about -30%; also: % is scaled to controls: 0 for no effect and ±100 for the full control effect
#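 We incubate TRiC, 40 or 20 nM final, with library compounds at 76 uM and 10 uM ATP for 30 min at 37 °C. ADP formed is detected with Transcreener HTRF reagents after 30 min at room temperature.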
# GLP1R ag = GLP-1 receptor (human) agonism; P43220; Potency, µM (highest dose often 45.6 µM), inactives show top-dose activation, usual class: activators; 0.007% of 380,000 active; HEK293 GLP-1R CRE-luciferase, luminescence, 4-6 h; cells express a hypersensitive GLP-1R form; also: potency is read from the fitted curve at half-maximal effect; % of control where 0% means no effect
# An asterisk follows results filed as active; ? = inconclusive; . = no result shown. Sampled rows, rich in hits. Any-hit rate of the full collection: about 2.2%. Unless noted, calls follow the shape of the dose curve; as a rule, active = well fitted curve in the direction sought with a large enough effect; inconclusive = small, poorly fitted or top-dose-only effect, or another doubt; inactive = no such curve, though single readings can be large; an effect the other way counts as inactive or inconclusive.
SMILES,GLP-1R inv ag,uPA surface inh,MmCpn inh,GLP1R cytotox,CCT chaperon mod,GLP1R ag
CCc1ccc(-c2cc(C)no2)cc1S(=O)(=O)NC(C)Cc1ccco1 (centres undefined),3.5µM*,0%,-1%,-9%,-2,28%
COCC1=C(C(=O)OC(C)OC(=O)OC(C)C)N2C(=O)C(NC(=O)/C(=N\OC)c3csc(N)n3)C2SC1 (centres undefined),.,.,.,.,.,-6%
Cc1cc2oc3c(c(=O)c2cc1C)C(c1ccc(C(C)C)cc1)N(c1nc(C)c(C)s1)C3=O (centres undefined),9%,.,.,5%,.,.
Cc1ccc(C(C)C)cc1OCCOCCN1CCCC1,7.9µM*,-3%,0%,-8%,-2,-2%
CCOc1ccccc1NC(=O)CN1C(=O)COc2ccc(S(=O)(=O)N3CCCCCC3)cc21,2%,.,.,-10%,.,.
CCCCN1CCCc2cc(CN(CCCN3CCOCC3)C(=O)Nc3ccc(CC)cc3)ccc21,2%,.,.,2%,.,.
COc1cc(C)ccc1OCCSc1nc2ccc(NC(C)=O)cc2s1,-15%,.,.,-5%,.,.
Cc1ccc(S(=O)(=O)N(Cc2ccccc2)Cc2ccco2)cc1,11µM*,6%,3%,15%,0,-8%
COc1ccc(NC(=O)NCCCCc2ccccc2)cc1,6.3µM*,-7%,-5%,1%,-2,1%
CCN(c1ccccc1)S(=O)(=O)c1cc(C(=O)NCC(c2ccc(OC)cc2)N(C)C)ccc1C (centres undefined),11µM*,?,.,-7%,-3,1%
CN(C)c1ccc(CN(Cc2ccco2)C(=O)c2ccco2)cc1,11µM*,8%,-1%,-3%,2,-5%
Cc1ccc(S(=O)(=O)N2CCN(CC(=O)Nc3ccc(N4CCOCC4)cc3)CC2)cc1C,0%,3%,1%,-2%,-3,-1%
O=C1c2ccccc2C2=Nc3ccccc3SC(c3cccc(F)c3)C12 (centres undefined),?,-5%,0%,7.9µM*,-3,-5%
Cn1cc(/C=N/Nc2ccccc2)c2ccccc21,11µM*,-2%,-3%,-37%,-2,-4%
Nc1cc(=O)[nH]c(=S)n1-c1ccccc1,13%,-8%,2%,0%,1,20%
Cc1ccc(-c2nn(CCC(=O)Nc3cccnc3)c(=O)c3ccccc23)cc1,10%,6%,1%,4%,-65*,17%
Cn1ncc2c(=S)nc(Cl)[nH]c21,10µM*,-6%,.,?,-1,4%
CN(C)CCNC(=O)c1cccc2nc3c(ccc4ccccc43)nc12,8.9µM*,-15%,.,11%,-2,-10%
COC(=O)c1ccc(OCC2c3cc(OC)c(OC)cc3CCN2C(=O)c2cccc(C)c2)cc1 (centres undefined),?,.,.,0%,.,18%
Cc1ccc(C(=O)C2=C(O)C(=O)N(c3ncccn3)C2c2ccccc2F)o1 (centres undefined),12%,-1%,-15%,-29%,-66*,-4%
CCOC(=O)c1ccc(NC(=O)C23CCC(C)(C(=O)O2)C3(C)C)cc1 (centres undefined),0%,2%,0%,-15%,-38*,2%
N=c1c2c(n(Cc3cccc(Cl)c3)c3c1CCC3)CCCC2,-2%,?,-1%,5µM*,0,-4%
CN1CCN(CCCNC(=O)c2ccc3c(Cl)c4c(nc3c2)CCCC4)CC1,-32%,11µM*,5%,?,-2,12%
CCOC(=O)CNC(=O)c1cc2c(=O)n3cccc(C)c3nc2n1C,-4%,.,.,21%,.,.
Cc1ccc(CNC(=O)c2c(-c3ccccc3)sc3ccccc23)o1,5µM*,-29%,-25%,7%,-3,9%
